# L3MBTL1 block: blocks human L3MBTL1; Q9Y468; AlphaScreen L3MBTL1–H3K9me1 peptide binding; Potency, µM (series often up to 57.1 µM), for the others: at the top dose activity, negative = inhibition, hits mostly inhibitors; 230,000 tested, 0.66% active; also: % is scaled to controls: 0 for no effect and ±100 for the full control effect; nearly all actives have a fitted effect of over 60% in size
#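 AlphaScreen proximity signal between nickel-chelate acceptor and streptavidin donor beads (final 10 ug/mL) reports binding of 50 nM L3MBTL1 to 75 nM biotin-H3 K9me1 peptide; complex incubated with compounds 30 min at room temperature; cefsulodin titration as control.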
# Sfp PPTase inh: Sfp phosphopantetheinyl transferase inhibition | Potency, µM, for the others: largest response in the series, negative = inhibition, actives largely listed as inhibitors | Biochemical Sfp PPTase activity, qHTS | 310,000 tested, 3.5% active | AID 1490 | Q9F4F7;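 also: the enzyme is Sfp with the accession as filed and its product quenches rhodamine fluorescence; 0% = enzyme reaction without inhibitor and -100% = no enzyme wells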
#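 Fluorescence-quenching assay with 15 nM Sfp, 5 uM rhodamine-CoA and 12.5 uM BHQ-2-labelled ybbR peptide in pH 7.6 Hepes/MgCl2 buffer. Enzyme was pre-incubated with compound for 15 min at room temperature. Rate was taken from the 30-min fluorescence change (525/598 nm).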
# BAZ2B block: inhibitors of human BAZ2B bromodomain | AID 504333 | Potency, µM (top dose mostly 114 µM), for inactives: at the top dose activity change, negative = inhibition, actives largely listed as inhibitors | Q9UIF8 | 360,000 tested, 4.4% active | AlphaScreen BAZ2B-H3K14Ac peptide displacement; also: % is scaled to controls: 0 for no effect and ±100 for the full control effect; nearly all actives have a fitted effect of over 60% in size
#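 Protein-peptide AlphaScreen: BAZ2B 50 nM, b-H3K14Ac 50 nM, 1x PBS pH 7.4 + 0.01% Tween-20. Preincubation 30 min RT; cpd 30 min RT (top 110 uM); beads 20 min RT, light-protected.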
# HP1b binding inh: inhibitors of HP1-beta chromodomain binding to methylated histone tails | AlphaScreen HP1-beta / biotin-H3K9me3 peptide binding | P83916 | Potency, µM (top dose mostly 114 µM), for inactives: at the top dose activity change, negative = inhibition, actives largely listed as inhibitors | 390,000 tested, 0.56% active | AID 540317; also: nearly all actives have a fitted effect of over 70% in size
#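 HP1-beta protein (50 nM final) preincubated 30 min at room temperature with biotinylated H3(1-18)K9me3 peptide (50 nM) in PBS pH 7.4, 0.01% Tween-20, then compound added for 30 min. AlphaScreen streptavidin donor/nickel chelate acceptor beads (10 ug/mL final), 30 min dark, luminescence read.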
# G9a block: inhibitors of human histone lysine methyltransferase G9a. Q96KQ7. Potency, µM (doses to about 102 µM), for inactives: top-dose activity, negative = inhibition, usual class: inhibitors. AID 504332. 350,000 tested, 8.8% active. G9a H3K9 monomethylation, AlphaScreen, 2 h; also: % is scaled to controls: 0 for no effect and ±100 for the full control effect; nearly all actives have a fitted effect of over 75% in size
#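 Enzyme 20 nM + cpd, 15 min RT; add b-H3K9 pep 500 nM / SAM 20 uM; 2 h RT; anti-H3K9me1 Ab 0.5 ug/mL + SA donor / anti-rabbit acceptor beads 20 ug/mL each, 10 min; AlphaScreen read.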
# JMJD2A Tudor: JMJD2A Tudor domain (human) inhibition | O75164 | AlphaScreen JMJD2A-Tudor / H3K4me3 peptide binding | Potency, µM (highest dose often 114 µM), for the others: at the highest dose activity change, negative = inhibition, most hits filed as inhibitors | 390,000 tested, 4.4% active | AID 504339; also: % is scaled to controls: 0 for no effect and ±100 for the full control effect; nearly all actives have a fitted effect of over 50% in size
# Target sequence (O75164 whole entry, looked up, the tested form may be a part): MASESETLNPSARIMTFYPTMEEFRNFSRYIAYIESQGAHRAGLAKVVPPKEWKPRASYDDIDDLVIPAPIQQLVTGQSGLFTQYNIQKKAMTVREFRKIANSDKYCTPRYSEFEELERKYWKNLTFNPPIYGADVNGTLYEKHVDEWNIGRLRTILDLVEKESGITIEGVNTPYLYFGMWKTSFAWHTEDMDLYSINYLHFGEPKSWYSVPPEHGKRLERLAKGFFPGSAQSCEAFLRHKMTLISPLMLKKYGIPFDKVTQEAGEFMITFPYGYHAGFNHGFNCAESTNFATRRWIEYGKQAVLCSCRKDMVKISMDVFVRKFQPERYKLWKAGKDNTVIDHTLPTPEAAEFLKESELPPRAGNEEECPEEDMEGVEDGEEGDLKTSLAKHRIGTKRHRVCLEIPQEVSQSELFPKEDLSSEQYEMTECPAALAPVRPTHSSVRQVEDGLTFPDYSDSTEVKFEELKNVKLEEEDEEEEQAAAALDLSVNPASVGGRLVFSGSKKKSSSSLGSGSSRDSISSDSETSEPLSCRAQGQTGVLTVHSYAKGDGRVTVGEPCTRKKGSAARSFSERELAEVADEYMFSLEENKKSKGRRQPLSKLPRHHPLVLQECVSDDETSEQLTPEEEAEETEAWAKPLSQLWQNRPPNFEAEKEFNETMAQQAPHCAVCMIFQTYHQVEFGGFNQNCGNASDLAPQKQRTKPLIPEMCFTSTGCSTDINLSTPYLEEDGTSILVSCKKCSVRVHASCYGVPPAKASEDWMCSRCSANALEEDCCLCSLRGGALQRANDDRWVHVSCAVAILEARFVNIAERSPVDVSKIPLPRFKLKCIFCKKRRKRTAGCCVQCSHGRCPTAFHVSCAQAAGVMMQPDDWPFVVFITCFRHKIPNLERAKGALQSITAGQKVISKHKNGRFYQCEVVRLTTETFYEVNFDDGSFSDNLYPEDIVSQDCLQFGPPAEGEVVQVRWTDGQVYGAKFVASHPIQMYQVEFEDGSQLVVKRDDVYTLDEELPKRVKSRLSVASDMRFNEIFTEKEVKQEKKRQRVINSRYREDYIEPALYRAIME
# An asterisk follows results filed as active; ? = inconclusive; . = no result shown; [ ] = remark or other dose. Compounds with a hit are over-represented: about 12% of the library has one in this group of screens. Calls follow the shape of the dose curve; as a rule, active = well fitted curve in the direction sought with a large enough effect; inconclusive = small, poorly fitted or top-dose-only effect, or another doubt; inactive = no such curve, though single readings can be large; an effect the other way counts as inactive or inconclusive. Potency is read from the fitted curve at half-maximal effect.
SMILES,L3MBTL1 block,Sfp PPTase inh,BAZ2B block,HP1b binding inh,G9a block,JMJD2A Tudor
Cn1cnnc1SCC(=O)NC1CC1,4%,.,.,28%,.,-10%
COc1ccc2c(c1)c(=O)oc1cc(OCC(=O)N3CCc4ccccc4C3)ccc12,.,?,40µM*,1%,3.2µM*,56µM*
Cc1ccc(-c2ccc(=O)n(C(C)C(=O)Nc3ccccc3Cl)n2)cc1C (stereo not given),.,.,-22%,17%,-5%[59 µM],-8%
COc1cc(C)c(CN2CCN(c3ncccn3)CC2)cc1C,.,.,.,?,.,50µM*
Cc1cc(Sc2nc(N(C)C)nc(N(C)C)n2)nc(Cl)n1,-1%,15%,-24%,42%,6%,-9%
CCc1cccc(NC(=O)Nc2csc3c2CCCC3)c1,.,.,17%,71%,33%[59 µM],-19%
Cc1ccc(/C=N/n2c(-c3ccco3)n[nH]c2=S)s1,-1%,?,-14%,14%,1.3µM*,20µM*
COc1ccc(CNC(=O)C2CCCN(C(=O)Nc3ccc(OC)cc3)C2)cc1 (stereo not given),.,12%,6%,-9%,0%[59 µM],-6%
CC(C)Sc1nc2ccccc2[nH]1,11%,21%,-4%,62%,56µM*,2%
O=C(NC(=S)Nc1ccc(CN2CCOCC2)cc1)c1ccc([N+](=O)[O-])cc1,3%,50µM*,-36%,3%,?,-30%
C[C@H](CO)N1C[C@H](C)[C@@H](CN(C)Cc2ccc(Cl)c(Cl)c2)Oc2c(NS(=O)(=O)c3ccc(F)cc3)cccc2C1=O,-2%,.,.,20%,.,-32%
O=C1CCCc2c1cc(C(=O)NCc1ccco1)c(=O)n2-c1ccc(Cl)cc1,2%,56µM*,-2%,-1%,-41%[59 µM],-30%
Cc1nc2ccccc2oc1=O,.,-3%,.,.,.,.
Cc1ccc(S(=O)(=O)N2CCN(C(=O)COC(=O)CNC(=O)c3ccccc3)CC2)c(C)c1,?,.,4%,10%,-22%,-16%
COc1ccc(/C=N/N2CCN(c3ccccc3OC)CC2)cc1OC,-5%,19%,?,-11%,45µM*,?
Cc1onc(-c2c(F)cccc2Cl)c1C(=O)O/N=C(\N)c1ccc([N+](=O)[O-])o1,-7%,11%,?,-4%,40µM*,-32%
CCOc1ccc(-n2nc3ccc(NC(=O)c4ccc(-c5cccc(Cl)c5)o4)cc3n2)cc1,.,.,-26%,14%,-73%[59 µM],-6%
CCN(Cc1ccccc1)C(=O)C1CCN(C/C(C)=C/c2ccccc2)CC1,-2%,-1%,?,-24%,35µM*,16µM*
CC(C)(C)NC(=O)c1ccc(NC(=O)CSc2ccccc2)cc1,6%,14%,-18%,28%,-3%,-8%
Cc1cccnc1NC(=O)CSc1ncnc2sc(C)c(C)c12,?,.,?,-65%,50µM*,?
COC(=O)[C@@H]1C[C@H]2CC[C@H](O)C[C@H]2N1Cc1c(F)cccc1Cl,.,7%,.,.,.,.
COc1ccc(Cl)cc1NC(=O)CSc1nc(Nc2ccccc2)nc(N2CCOCC2)n1,.,22%,1%,32%,76%,-17%
CCc1ccc(NC(=O)Cn2c(=O)ccc3cc(S(=O)(=O)N4CCCC4)ccc32)cc1,.,.,2%,30%[57 µM],6%[59 µM],-9%
O=C(C=Cc1cccnc1)c1ccccc1,.,.,.,25%,.,-6%
CC1(C)Cc2ccccc2C(/C(=N\Nc2cccc(Cl)c2)C(N)=O)=N1,?,1%,25µM*,?,?,35µM*
NC(=O)c1ccc[n+](CC(=O)c2ccc(F)cc2)c1,-1%,31%,-13%,19%,?,-3%
O=C(CN1CCN(S(=O)(=O)c2ccc3ccccc3c2)CC1)Nc1ccc(N2CCOCC2)cc1,-4%,14%,-38%,-9%,40µM*,-44%

# Screening data from PubChem.
